HIV TAR-Tat – HIV-1 TAR-Tat binding disruption; 0.6% of 100,000 active; HIV-1 TAR RNA, Tat peptide displacement FRET; hits give high values; z-score (concentration not given with the values); active = z-score of 3 or more in at least 2 runs
CDC25B CDK2 inh – human CDC25B-CDK2/CyclinA binding inhibition | P30305+P24941 | HTRF CDC25B-CDK2/CyclinA binding, anti-His/anti-Flag; hits give high values | z-score (test concentration not listed) | 0.72% of 94,000 active; in the data active = z-score above about 3.2
A number is an active result; n = inactive; x = no result given; ! = a repeat was not active. In the library only some 0.9% were active in any assay of this set; here they are far more common.

SMILES | HIV TAR-Tat | CDC25B CDK2 inh
COc1cc(-c2coc3cc(OCc4ccccc4)c(OC)c(O)c3c2=O)cc(OCc2ccccc2)c1OC | 25.8 | x
CC(C)Cn1cc(NC(=O)NC2CCCCC2)c2ccccc2c1=O | n | x
CN1CCc2cc(O)c(O)cc2C1Cc1ccc(O)c(O)c1 (stereo not given) | 38.1 | x
CC(=O)Nc1ccc(S(=O)(=O)[C@H]2CS(=O)(=O)C[C@@H]2NC(C)C)cc1 | n | n
COc1ccc2ccccc2c1C1CC(=O)N2CN(c3ccc(F)cc3)CSC2=C1C#N (stereo not given) | n | n
c1ccc(-c2ccc(C3Nc4cccc5cccc(c45)N3)cc2)cc1 | n | n
O=C1NC(c2cccc(Br)c2)C(C(=O)c2cccs2)C(O)(C(F)(F)F)N1 (stereo not given) | x | n
CC(=O)N1CCOc2cc(S(=O)(=O)Nc3cccnc3)c(Cl)cc21 | n | x
Cc1ccc(NC(=O)c2nccnc2C(=O)O)cc1 | x | n
COc1ccc(Nc2nc(-c3cc4c(ccc5ccccc54)oc3=O)cs2)cc1 | x | 10.4
COc1ccc(Br)cc1CNc1cc(C)cc(C)c1 | n | n
O=C(C1CCCN(S(=O)(=O)N2CCOCC2)C1)N1CCN(c2ccc(F)cc2)CC1 (stereo not given) | n | x
CCOc1cccc2c1Oc1[nH]c(-c3cc(OC)c(OC)c(OC)c3)nc(=S)c1C2 | x | n
CC(=O)Oc1ccc(C2Nc3ccc(C)cc3C3C=CCC32)c(OC(C)=O)c1 (stereo not given) | n | n
CC(Oc1ccc(O)cc1)(P(=O)(O)O)P(=O)(O)O | 26 | x
CCOc1cc(C2CC(=O)N3CN(c4ccc(CC)cc4)CSC3=C2C#N)ccc1O (stereo not given) | 24 | n
CCOC(=O)C1CCN(c2cc(NCCCC(=O)O)c3c4c(onc24)-c2ccccc2C3=O)CC1 | 24 | 14
Cc1c(/C=C/c2nc3ccccc3c(=O)n2CCCO)c2ccccc2n1C | n | n
COc1cc(NC(=O)C2=C(C)OCCS2)c(Cl)cc1C(=O)NC1CC1 | n | x
COc1ccc(Br)cc1C1CC(=O)N2CN(c3ccc(F)cc3)CSC2=C1C#N (stereo not given) | n | 4.43
CCOc1cccc(-c2nc3c(c(=O)[nH]2)Cc2cc(Br)ccc2O3)c1O | n | n
Cc1c(C(=O)O)sc2ncnc(NC3CCCC3)c12 | n | x
COc1cc(-c2nc(-c3ccccc3)c(-c3cccs3)[nH]2)cc(OC)c1O | x | n
CNC(=O)C(C)n1nc(C)c2c(C)n(-c3ccccc3)nc2c1=O (stereo not given) | n | x
CC1CCN(c2ccc(NC(=O)NC3COc4ccccc4C3)cc2)CC1 (stereo not given) | n | x
SMILES | HIV TAR-Tat | CDC25B CDK2 inh
Oc1cccc2ccc(CNc3cccc(Cl)c3)nc12 | n | x
COCCCNc1ncnc2c1cnn2-c1ccccc1 | n | x
CCOc1cccc(-c2nc3c(c(=O)[nH]2)Cc2cccc(OCC)c2O3)c1O | 7.23 | n
COc1ccc(-c2c(N)n[nH]c2C)cc1OC | n | n
COc1ccc2oc(=O)c(-c3csc(Nc4ccccc4)n3)cc2c1 | x | n
CC(C)c1ccc(-c2cn[nH]c2N)cc1 | n | n
O=C(NC1CCCCC1)c1ccc2c(c1)NC(=O)C1CCCCN21 (stereo not given) | n | x
COC(=O)c1ccc(Nc2cc(N3CCOCC3)c3noc4c3c2C(=O)c2ccccc2-4)cc1 | n | 7.6
N#CC1=C2N=C(N)c3ccccc3N2C2=C(C(=O)CCC2)C1c1cccc(Br)c1 (stereo not given) | n | 18
Cc1cc(C)nc(-n2nc(C)c3c2NC(=O)CC3c2c(F)cccc2Cl)n1 (stereo not given) | n | n
N[C@@H](Cc1ccc(O)c(O)c1)C(=O)O | 24 | n
OCCNc1nc(-c2ccc(Cl)cc2)nc2ccccc12 | x | n
COc1cc(C2C(C#N)=C(N)OC3=C2C(=O)CCC3)ccc1OC(C)=O (stereo not given) | x | n
CCNc1cc(N(C)CCO)c2noc3c2c1C(=O)c1ccccc1-3 | n | n
Cc1nn(CC(=O)N2CCCCCC2)c(=O)c2cc3sccc3n12 | x | n
COc1ccc(N2CSC3=C(C#N)C(c4cccc(OC)c4)CC(=O)N3C2)cc1 (stereo not given) | n | 6.1
CCOC(=O)c1c(N)n(CCc2ccccc2)c2nc3ccccc3nc12 | n | n
Cn1c(=O)c2c(c3ccccc31)OC(=O)CC2c1ccco1 (stereo not given) | 14.2 | n
N#CC(C#N)=C1C=CC=CC=C1 | x | n
O=C(NCCn1cnc2cc(C(=O)N3CCCC3)ccc21)Nc1ccc2c(c1)OCO2 | n | x
Cc1ccc(S(=O)(=O)Nc2cc(Cl)c(O)c3ncccc23)cc1 | n | 14
CCOC(=O)CSc1nnc(NCC(=O)OC)c(=O)[nH]1 | x | 4.18
CCOC(=O)C(C)(C)Sc1nc(-c2ccc(F)cc2)nc2c1c(=O)n(C)c(=O)n2C | n | n
COc1ccc(NC(=O)CSc2nnc(Cc3cccn3C)n2-c2ccc(F)cc2)c(OC)c1 | x | n
CC(=O)N1N=C(c2cccc3ccccc23)OC1c1cc(C)nc2ccccc12 (stereo not given) | n | x
SMILES | HIV TAR-Tat | CDC25B CDK2 inh
Cn1c(=O)c(=O)n(C)c2cc(S(=O)(=O)CCC(=O)N3CCc4ccccc4C3)ccc21 | 4.06 | n
CC(=O)NCCNC(=O)CCc1nc2sc3c(c2c(=O)[nH]1)CCCCC3 | 5.98 | x
CC1CCN(c2nc(Nc3ccc(F)cc3)c3cnn(C)c3n2)CC1 | n | x
CC(C)c1ccc(-c2noc(SCC(=O)N3CCNC3=O)n2)cc1 | n | x
CC(C)=CC[C@@H](OC(=O)C=C(C)C)C1=CC(=O)c2c(O)ccc(O)c2C1=O | 23 | x
CCN1CCN(c2cc(N3CCCCC3)c3c4c(onc24)-c2ccccc2C3=O)CC1 | n | n
COc1cc2nc(Nc3ccc(C)c(C)c3)nc(N)c2cc1OC | n | 9.26
CCNc1cc(N2CCN(C)CC2)c2noc3c2c1C(=O)c1ccccc1-3 | n | n
O=C1c2ccccc2-c2onc3c(N4CCOCC4)cc(NC4CCCCC4)c1c23 | n | n
N#CC1=C2SCN(c3ccccc3F)CN2C(=O)CC1c1cccc(Br)c1 (stereo not given) | n | n
Cn1c(=O)c2c3nc4ccccc4cc3c(=O)n(C)c2n(C)c1=O | x | 20.1
CC1SCC(=NOC(=O)c2ccccc2Cl)CS1 (stereo not given) | x | 13
Cc1cc(=O)n2nc(-c3cccs3)nc2n1CC(=O)N1CCCCC1C (stereo not given) | n | n
O=S1(=O)C[C@H](NCCc2cccs2)[C@@H](S(=O)(=O)c2cccs2)C1 | n | n
Cn1cc(NC(=O)NC2CCCCC2)c2ccccc2c1=O | n | 19
CCN(CC)C(=O)c1ccc(CS(=O)c2ccccc2Cl)o1 (stereo not given) | n | x
CN(C)CCCNc1cc(N2CCCC2)c2noc3c2c1C(=O)c1ccccc1-3 | 8.8 | n
O=S(=O)(NCc1ccc(-c2csnn2)cc1)c1cc(C(F)(F)F)cc(C(F)(F)F)c1 | x | n
Cc1ccc(S(=O)(=O)Nc2c(C)c(Cl)c(O)c(Cl)c2C)cc1 | x | n
CCCSc1nc2c(c(=O)[nH]1)C(c1ccc(C(=O)OC)cc1)C(C(=O)OCC)=C(C)N2 (stereo not given) | n | n
COCCNC(=O)C1CCCN(c2ncnc3c2nc2n3CCCCC2)C1 (stereo not given) | n | x
COc1ccc(C2OC(c3cc(C4CC4)nc4ccccc34)=NN2C(C)=O)c(OC)c1 (stereo not given) | 9.2 | x
Cc1ccc(Nc2nc(NCCO)nc3c2cnn3C)cc1 | n | x

Compound activity as filed in PubChem BioAssay.
